{"source": "PubChem BioAssay (NCI)", "note": "About 83,000 compounds went through this panel and 20% of them were active in at least one assay; those are over-represented in the sample as a whole.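 The endpoint reported here, percent growth, reads 100 for growth as untreated, 0 for no net growth and -100 for all cells dead.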 Unmarked numbers belong to inactive results. Calls of active or inactive are those of the source. Rule for the calls: active = growth percent below 10; inactive = the rest.", "data": [{"test_system": "IGROV1 ovarian", "test": "NCI-60 one-dose screen, 48 h (100 = growth as untreated, 0 = no growth, -100 = all killed)", "conditions": "10 µM unless noted", "values": [{"smiles": "COc1cc(C2CC(c3ccccc3)=NN2C=O)ccc1Oc1nc2c(c(=O)n(C)c(=O)n2C)n1C", "note": "(stereo not drawn)", "growth": "77.7%"}, {"smiles": "COc1ccc2[nH]cc(C3(c4c[nH]c5ccc(OC)cc45)C(=O)Nc4ccc(F)cc43)c2c1", "growth": "74.2%"}, {"smiles": "CC1=CC(=O)OC1C/C=C(\\C)CCC1[C@@]2(C)CCC[C@@](C)(C(=O)O)C2CC[C@@]1(C)O", "note": "(stereo partly drawn)", "growth": "107%"}, {"smiles": "CC1=C(/C=C/C(C)=C/C=C(C(=O)O)\\C(C)=C\\C(=O)O)C(C)(C)CCC1", "growth": "99.2%"}, {"smiles": "CCN(CCC#N)c1ccccc1", "growth": "115%"}, {"smiles": "CCCCOC(=O)c1cc(O)c(O)c(O)c1", "growth": "55.6%"}, {"smiles": "COc1cccc(-c2nc3sccn3c2-c2ccnc(NCCN3CCCNS3(=O)=O)n2)c1", "growth": "75%"}, {"smiles": "CC(=O)Oc1ccccc1C(=O)Nc1ncc([N+](=O)[O-])s1", "growth": "26.2%"}, {"smiles": "Cc1ccc([C@H]2c3[nH]c4ccccc4c3C[C@H]3C(=O)N(CCCCCCC(=O)NO)CC(=O)N23)cc1", "growth": "57.3%"}, {"smiles": "COc1ccc(-c2cc(-c3cn(-c4cccc(Cl)c4)nc3-c3ccc(OC)cc3)[nH]c(=S)n2)cc1", "growth": "59.4%"}, {"smiles": "CCn1c(Cc2ccccc2Nc2c(Cl)cccc2Cl)nnc1SCC(=O)Nc1ccccc1C(F)(F)F", "growth": "79.4%"}, {"smiles": "COc1cc(/C=C/c2cc(/C=C/c3ccc(O)c(OC)c3)n(C(=O)c3ccccc3Br)n2)ccc1O", "growth": "25%"}, {"smiles": "CCOC(=O)C(Cc1ccccc1)n1c(O)c(/C=N/c2ncc(Cc3ccc(Cl)cc3Cl)s2)sc1=S", "note": "(stereo not drawn)", "growth": "37.6%"}, {"smiles": "Cc1nn(-c2cccc(Cl)c2)c(C)c1N=Nc1ccc(Br)cc1", "growth": "100%"}, {"smiles": "O=C(N/N=C\\c1cc(Br)ccc1O)c1ccncc1", "growth": "25.2%"}, {"smiles": "CC(C)OC1OC(OC(C)C)C(OC(C)C)OC1OC(C)C", "note": "(stereo not drawn)", "growth": "93.9%"}, {"smiles": "COc1ccc2c(c1)C1=NN(C(=O)CO)[C@H](c3ccc(OC(F)(F)F)cc3)[C@@H]1CC2", "growth": "72.3%"}, {"smiles": "Cn1c(-c2ccccc2)cc(=O)n1-c1ccccc1", "growth": "114%"}, {"smiles": "CC(C)(C)c1ccc(C(=O)Nc2sc3cc(O)ccc3c2C(N)=O)cc1", "growth": "57.9%"}, {"smiles": "O=C1N(Cc2ccccc2Cl)c2ccccc2C12NN=C(c1ccccc1)S2", "note": "(stereo not drawn)", "growth": "61.7%"}, {"smiles": "CC(=O)c1ccc(N2C(=O)c3ccc(Oc4ccccc4)cc3C2=O)cc1", "growth": "108%"}, {"smiles": "CC1CCCN(CCCCOc2ccc(-c3ccc(C#N)cc3)cc2)C1", "note": "(stereo not drawn)", "growth": "107%"}, {"smiles": "CNC(=O)c1c(NC(=O)c2cccc(C(F)(F)F)c2)sc2c1CCC(=O)C2", "growth": "-24.8% (active)"}, {"smiles": "OC(COCc1ccccc1)COCc1ccccc1", "growth": "108%"}, {"smiles": "CN1CCCN(CCNc2nccc(-c3c(-c4cccc(O)c4)nc4sccn34)n2)S1(=O)=O", "growth": "13.7%"}, {"smiles": "CC(=O)NC1C(O[C@H]2C[C@H]3[C@@H]4CC=C5C[C@@H](O)CC[C@]5(C)[C@H]4CC[C@]3(C)[C@H]2[C@H](C)C(=O)CCC(C)C)OCC(O)C1O", "note": "(stereo partly drawn)", "growth": "72%"}, {"smiles": "CN(C)c1nc(-c2cccs2)n2nc(-c3ccc(Cl)cc3)cc2n1", "growth": "11.9%"}, {"smiles": "O=C1NN(C(=O)c2ccccc2)C(c2ccc(Cl)c(Cl)c2)=C/C1=C\\c1ccccc1[N+](=O)[O-]", "growth": "19.3% [6.75 µM]"}, {"smiles": "COc1ccc(C(=O)OC2C(OC3C(O)COC(O[C@H]4C[C@H]5[C@@H]6CC=C7C[C@@H](O)CC[C@]7(C)[C@H]6CC[C@]5(C)[C@H]4[C@H](C)C(=O)CCC(C)C)C3OC(=O)C(C)C)OCC(O)C2O)cc1", "note": "(stereo partly drawn)", "growth": "37.2%"}, {"smiles": "CCSCC1CC(O)(c2ccccc2)C(c2ccccc2)C(c2ccc(F)cc2)O1", "note": "(stereo not drawn)", "growth": "11.2%"}, {"smiles": "Nc1c(N)c2ccccc2c2ccccc12", "growth": "117%"}, {"smiles": "Cc1csc(N/N=C/c2ccncc2)n1", "growth": "105%"}, {"smiles": "COc1ccc(-c2cc(C(=O)Nc3ccc(C)cc3)nc3[nH]c(=O)sc23)cc1", "growth": "70.3%"}, {"smiles": "COc1ccccc1-[n+]1cc(-c2ccc(-c3ccccc3)cc2)n2c1CCCCC2", "growth": "16.6%"}, {"smiles": "COc1ccc(/C=N/NC(N)=S)c(OC)n1", "growth": "100%"}, {"smiles": "Nc1c(Br)cc2c(c1Br)Cc1cc(Cl)ccc1-2", "growth": "84.3%"}, {"smiles": "Nc1nc(NC2CC2)cc(-c2cccc(Cl)c2Cl)n1", "growth": "65.6%"}, {"smiles": "COc1cc2c(c(OC)c1O)C(=O)C(OC)C(c1ccc(O)c(O)c1)O2", "note": "(stereo not drawn)", "growth": "14.1%"}]}]}
